Reference: PMC7862700, “An all-to-all approach to the identification of sequence-specific readers for epigenetic DNA modifications on cytosine”

Key:
Assay in all cases: DAPPL (digital affinity profiling via proximity ligation, sequencing); 10 mM Tris-HCl pH 7.5, 50 mM NaCl, 1 mM DTT, 4% glycerol, room temperature, 30 min; GST-TFs on glutathione beads, 16-mer random dsDNA library, 0.1% formaldehyde crosslink after washing; high values mean tight binding
[1] = molecular target: T1, FEV (Homo sapiens, UniProt Q99581 1-238); conditions: protein: recombinant; tags: N-terminal GST; dsDNA, one strand shown
T1 sequence: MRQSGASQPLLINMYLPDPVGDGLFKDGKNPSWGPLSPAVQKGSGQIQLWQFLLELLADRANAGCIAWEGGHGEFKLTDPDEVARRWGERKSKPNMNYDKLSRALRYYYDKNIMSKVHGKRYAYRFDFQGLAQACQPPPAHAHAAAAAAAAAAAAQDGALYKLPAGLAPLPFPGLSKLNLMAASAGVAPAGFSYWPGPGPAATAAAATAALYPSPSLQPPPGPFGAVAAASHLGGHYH
Procedure, shortened: (§1)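 Pools of DNA-barcoded human transcription factors, expressed in yeast as GST fusions on glutathione beads and combined with a tag-only sample, were incubated with 200 nmole of a 16-mer random double-stranded DNA library. Incubation took 30 min at room temperature in Tris/NaCl/DTT/glycerol buffer and was followed by washing, 0.1% formaldehyde crosslinking, proximity ligation (BsaI/T4 ligase, 1 h, 37 °C), PCR amplification and sequencing on an Illumina NextSeq500. Binding signal is the ratio of a hexamer's read frequency for a factor to its frequency for the tag-only sample.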

[2] = molecular target: ETV5 (Homo sapiens, UniProt P41161 1-510); conditions: protein: recombinant; tags: N-terminal GST; dsDNA, one strand shown
Procedure, shortened: as §1

[3] = molecular target: HSF1 (Homo sapiens, UniProt Q00613 1-529); conditions: protein: recombinant; tags: N-terminal GST; chain copies: 3; dsDNA, one strand shown
Procedure, shortened: as §1

[4] = molecular target: T2, SPIC (Homo sapiens, UniProt Q8N5J4 1-248); conditions: protein: recombinant; tags: N-terminal GST; dsDNA, one strand shown
T2 sequence: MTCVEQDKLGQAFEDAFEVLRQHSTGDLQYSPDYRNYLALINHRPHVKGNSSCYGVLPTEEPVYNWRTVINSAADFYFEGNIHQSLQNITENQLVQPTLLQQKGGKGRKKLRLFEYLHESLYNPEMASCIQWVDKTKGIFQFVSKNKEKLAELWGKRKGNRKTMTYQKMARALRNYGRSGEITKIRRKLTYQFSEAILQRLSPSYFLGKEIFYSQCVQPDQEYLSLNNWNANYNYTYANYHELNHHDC
Procedure, shortened: as §1

[5] = molecular target: ELF4 (Homo sapiens, UniProt Q99607 1-663); conditions: protein: recombinant; tags: N-terminal GST; dsDNA, one strand shown
Procedure, shortened: as §1

[6] = molecular target: T3, ELK4 (Homo sapiens, UniProt P28324-2 1-405); conditions: protein: recombinant; tags: N-terminal GST; dsDNA, one strand shown
T3 sequence: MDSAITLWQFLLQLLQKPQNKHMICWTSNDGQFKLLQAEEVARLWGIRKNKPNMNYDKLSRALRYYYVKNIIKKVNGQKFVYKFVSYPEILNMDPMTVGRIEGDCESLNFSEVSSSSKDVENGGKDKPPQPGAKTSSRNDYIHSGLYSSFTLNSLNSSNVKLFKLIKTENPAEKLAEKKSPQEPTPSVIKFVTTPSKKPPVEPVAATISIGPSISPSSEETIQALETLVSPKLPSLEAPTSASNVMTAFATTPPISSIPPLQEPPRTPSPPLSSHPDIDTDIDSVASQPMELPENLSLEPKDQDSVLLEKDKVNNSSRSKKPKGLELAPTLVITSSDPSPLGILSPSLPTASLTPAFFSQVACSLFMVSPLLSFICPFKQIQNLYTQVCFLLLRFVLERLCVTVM
Procedure, shortened: as §1

[7] = molecular target: T4, ETV2 (Homo sapiens, UniProt O00321 1-342); conditions: protein: recombinant; tags: N-terminal GST; dsDNA, one strand shown
T4 sequence: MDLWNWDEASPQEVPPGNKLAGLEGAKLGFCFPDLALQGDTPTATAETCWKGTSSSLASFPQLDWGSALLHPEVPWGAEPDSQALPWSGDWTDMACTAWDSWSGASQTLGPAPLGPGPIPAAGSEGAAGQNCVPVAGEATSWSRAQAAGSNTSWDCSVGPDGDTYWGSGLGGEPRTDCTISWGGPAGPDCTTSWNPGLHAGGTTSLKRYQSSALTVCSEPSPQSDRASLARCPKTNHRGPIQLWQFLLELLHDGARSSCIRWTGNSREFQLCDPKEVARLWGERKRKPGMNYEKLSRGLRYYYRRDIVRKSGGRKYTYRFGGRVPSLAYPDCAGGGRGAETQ
Procedure, shortened: as §1

[8] = molecular target: T5, ELF3 (Homo sapiens, UniProt P78545 1-371); conditions: protein: recombinant; tags: N-terminal GST; dsDNA, one strand shown
T5 sequence: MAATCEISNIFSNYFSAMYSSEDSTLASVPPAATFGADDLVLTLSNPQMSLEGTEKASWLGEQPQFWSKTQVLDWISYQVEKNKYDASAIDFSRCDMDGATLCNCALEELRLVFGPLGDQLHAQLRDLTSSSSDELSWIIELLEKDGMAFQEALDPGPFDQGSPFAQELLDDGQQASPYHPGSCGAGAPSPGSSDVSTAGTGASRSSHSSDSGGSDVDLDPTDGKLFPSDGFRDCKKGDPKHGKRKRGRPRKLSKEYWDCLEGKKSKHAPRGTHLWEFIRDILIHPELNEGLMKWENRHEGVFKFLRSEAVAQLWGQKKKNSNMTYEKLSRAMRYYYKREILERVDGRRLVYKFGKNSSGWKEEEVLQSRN
Procedure, shortened: as §1

[9] = molecular target: CRX (Homo sapiens, UniProt O43186 1-299); conditions: protein: recombinant; tags: N-terminal GST; dsDNA, one strand shown
Procedure, shortened: as §1

Chain of CRX (O43186 whole entry): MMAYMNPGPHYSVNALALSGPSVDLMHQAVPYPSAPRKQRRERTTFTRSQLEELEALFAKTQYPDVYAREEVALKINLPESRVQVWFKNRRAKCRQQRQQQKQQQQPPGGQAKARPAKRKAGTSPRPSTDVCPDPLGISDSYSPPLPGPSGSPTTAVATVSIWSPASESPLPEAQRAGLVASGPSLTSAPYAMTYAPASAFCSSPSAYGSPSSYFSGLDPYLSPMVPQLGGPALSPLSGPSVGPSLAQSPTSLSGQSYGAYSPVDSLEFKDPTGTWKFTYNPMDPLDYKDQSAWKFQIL
Chain of ELF4 (Q99607 whole entry): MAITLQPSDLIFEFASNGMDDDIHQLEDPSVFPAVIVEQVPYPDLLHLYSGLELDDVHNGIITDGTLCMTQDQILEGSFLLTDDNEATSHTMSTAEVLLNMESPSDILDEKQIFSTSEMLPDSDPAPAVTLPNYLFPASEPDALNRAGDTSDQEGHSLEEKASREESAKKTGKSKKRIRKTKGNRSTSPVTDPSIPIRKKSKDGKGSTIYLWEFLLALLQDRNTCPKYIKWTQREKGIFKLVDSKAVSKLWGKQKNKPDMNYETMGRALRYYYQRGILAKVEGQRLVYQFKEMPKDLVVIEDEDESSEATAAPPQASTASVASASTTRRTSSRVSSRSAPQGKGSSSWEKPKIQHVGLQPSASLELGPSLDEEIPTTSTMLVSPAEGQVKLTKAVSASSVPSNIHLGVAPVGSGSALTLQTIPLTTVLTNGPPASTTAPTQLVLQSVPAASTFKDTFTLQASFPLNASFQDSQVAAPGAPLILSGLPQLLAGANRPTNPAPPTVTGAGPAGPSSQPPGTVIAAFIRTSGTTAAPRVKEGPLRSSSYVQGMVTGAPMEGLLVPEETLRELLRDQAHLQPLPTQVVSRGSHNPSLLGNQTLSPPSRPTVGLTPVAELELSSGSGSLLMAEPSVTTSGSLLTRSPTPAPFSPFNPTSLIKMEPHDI
Chain of HSF1 (Q00613 whole entry): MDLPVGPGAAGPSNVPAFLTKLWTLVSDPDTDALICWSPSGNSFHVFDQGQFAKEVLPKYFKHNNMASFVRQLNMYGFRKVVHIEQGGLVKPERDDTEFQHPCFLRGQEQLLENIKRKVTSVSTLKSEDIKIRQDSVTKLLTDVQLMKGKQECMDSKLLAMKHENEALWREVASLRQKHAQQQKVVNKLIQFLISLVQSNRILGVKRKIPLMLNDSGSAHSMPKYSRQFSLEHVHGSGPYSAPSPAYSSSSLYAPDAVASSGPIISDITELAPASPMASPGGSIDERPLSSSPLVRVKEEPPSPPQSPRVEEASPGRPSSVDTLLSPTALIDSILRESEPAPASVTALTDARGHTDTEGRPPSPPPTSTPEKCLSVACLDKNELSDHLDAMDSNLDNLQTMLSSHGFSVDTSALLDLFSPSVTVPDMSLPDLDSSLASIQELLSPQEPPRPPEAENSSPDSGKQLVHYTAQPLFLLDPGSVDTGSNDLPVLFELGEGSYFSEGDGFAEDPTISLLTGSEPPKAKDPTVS
Chain of ETV5 (P41161 whole entry): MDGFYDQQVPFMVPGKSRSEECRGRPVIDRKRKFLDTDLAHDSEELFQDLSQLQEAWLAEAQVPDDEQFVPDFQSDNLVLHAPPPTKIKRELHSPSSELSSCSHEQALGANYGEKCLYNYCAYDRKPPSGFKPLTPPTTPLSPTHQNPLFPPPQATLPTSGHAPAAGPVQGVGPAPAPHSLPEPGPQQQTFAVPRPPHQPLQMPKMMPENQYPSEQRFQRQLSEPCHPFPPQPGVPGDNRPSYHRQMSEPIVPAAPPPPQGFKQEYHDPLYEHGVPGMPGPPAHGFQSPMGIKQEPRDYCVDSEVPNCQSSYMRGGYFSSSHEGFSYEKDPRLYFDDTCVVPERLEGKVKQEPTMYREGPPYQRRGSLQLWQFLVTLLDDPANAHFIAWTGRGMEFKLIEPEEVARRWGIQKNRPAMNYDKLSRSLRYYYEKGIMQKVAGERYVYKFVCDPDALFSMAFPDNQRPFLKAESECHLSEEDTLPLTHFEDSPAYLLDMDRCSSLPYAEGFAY

Sequence: AATTCA
- binding signal [1]: 1.24 fold enrichment (6-mer frequency, TF over GST control)
- binding signal [2]: 1.34 fold enrichment (6-mer frequency, TF over GST control)
- binding signal [3]: 1.34 fold enrichment (6-mer frequency, TF over GST control)
- binding signal [4]: 1.32 fold enrichment (6-mer frequency, TF over GST control)
- binding signal [5]: 1.33 fold enrichment (6-mer frequency, TF over GST control)
- binding signal [6]: 1.26 fold enrichment (6-mer frequency, TF over GST control)
- binding signal [7]: 1.36 fold enrichment (6-mer frequency, TF over GST control)
- binding signal [8]: 1.35 fold enrichment (6-mer frequency, TF over GST control)
- binding signal [9]: 1.39 fold enrichment (6-mer frequency, TF over GST control)
